An excerpt weighted towards active compounds, which were near 4% of everything screened.
Peg3 promoter – Peg3 promoter-driven luciferase inhibitors, primary screen, cell-based, HeLa, luciferase luminescence; HeLa PEG-Prom luciferase reporter, overnight; inhibition, % at 20 µM; AID 588405, 2011; actives 1.7% (n = 360,000);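 active = inhibition of at least 50% at 20 µM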
TWEAK Fn14 block – inhibitors of TWEAK-Fn14 signaling, primary screen, luciferase reporter cells, uHTS; actives 2% (n = 360,000); inhibition, % at 10 µM; TWEAK-stimulated Fn14 reporter cells, luciferase luminescence, 8 h; in the data active = inhibition above about 50%
LMP1 NFkB inh – EBV LMP1-driven NF-kappaB luciferase reporter inhibitors, primary screen, cell-based, luminescence, single point; inhibition, % at 12.5 µM; actives 0.69% (n = 350,000); LMP1-induced NF-kappaB luciferase reporter cells; AID 504558, 2011; in the data active = inhibition above about 41%
MITF TRPM1 inh – inhibitors of MITF-dependent TRPM1 promoter reporter, primary screen, cell-based, SK-MEL-5, single point, luciferase; inhibition, % at 12.5 µM; SK-MEL-5 TRPM1 promoter luciferase, 24 h; actives 0.83% (n = 330,000);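 active = mean inhibition across replicates of 60% or more, whatever share of single replicates reaches that level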
HIF-2a block – HIF-2a reporter inhibitors, primary screen, luminescence, 786-0 RCC cells; 786-0 RCC cells HIF-2a reporter, luciferase luminescence, overnight; inhibition, % at 18.8 µM; actives 0.72% (n = 360,000); AID 624352, 2012;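 active = inhibition of the luminescence signal of 40% or more relative to plate controls, in a single-dose primary screen at 18.75 µM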
TROY signal inh – inhibitors of TROY-driven NF-kB signaling, primary screen, Q293 LMP1-TROYcd cells, NF-kB luciferase, uHTS; Q293 LMP1-TROYcd NF-kB luciferase reporter, 4 h; inhibition, % at 10 µM; actives 0.98% (n = 360,000);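 active = compounds whose plate-normalised and pattern-corrected inhibition of the luciferase reporter signal at the single screening dose is 50% or more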
Each line names hits and unclear results; the compound was inactive in the other large screens.

C/C(=N\NC(=O)C(C)Oc1ccc([N+](=O)[O-])cc1)c1ccccn1 (stereo not given)	MITF TRPM1 inh 83.1
FC(F)(F)c1nc(-c2cccs2)ncc1-c1nnnn1-c1ccc(Cl)cc1	Peg3 promoter 68.6, TWEAK Fn14 block 98.7, TROY signal inh 66.4
Cc1ccc(N2C(=O)c3ccccc3C2Nc2cccnc2)nc1 (stereo not given)	LMP1 NFkB inh 81.4
Cc1cc(Cl)c(S(=O)(=O)N2CCN(c3ccc(F)cc3)CC2)cc1OCC(=O)NC1CCCCC1	none
Cc1ccc(-n2nc3c(=O)n(CC(=O)NCCc4cccs4)nc(C)c3c2C)cc1	none
COc1ccccc1Nc1ccc2c(O)cc(S(=O)(=O)O)cc2c1	TWEAK Fn14 block 78.5
COc1cccc(/C=C2\SC(=S)N(CCC(=O)NCCc3ccc(O)cc3)C2=O)c1	Peg3 promoter 95.4, LMP1 NFkB inh 41.4
CC(=O)Nc1ccc(NC(=O)CCCSc2nc3ccccc3s2)cc1	none
c1ccc2c(c1)c1ccccc1n2CN1CCOCC1	TWEAK Fn14 block 75 (no result: TROY signal inh)
CCC(C(=O)NC(C)CCc1ccco1)n1nc(C)n2c(cc3occc32)c1=O (stereo not given)	none
CCN1CCN(Cc2ccc(NC(=O)c3ccc(C)c(NC(=O)c4cccc5[nH]ccc45)c3)cc2C(F)(F)F)CC1	LMP1 NFkB inh 61.7
O=C(CSCC(=O)N1CCCCC1)Nc1nc(-c2ccccc2)c(-c2ccccc2)s1	TWEAK Fn14 block 51.5 (no result: MITF TRPM1 inh)
CCOc1ccc2nc(N3C(=O)CNC3=S)sc2c1	none
O=C(Nc1nc(-c2ccccn2)cs1)c1ccc2c(c1)OCCO2	none (no result: MITF TRPM1 inh)
Cn1cccc1/C=N\NC(=O)c1cncc(Br)c1	none (no result: LMP1 NFkB inh, MITF TRPM1 inh)
CC(OC(=O)c1ccc(Cl)c([N+](=O)[O-])c1)C(=O)N1CCN(Cc2ccccc2)CC1 (stereo not given)	Peg3 promoter 78
COc1ccccc1OCC(=O)NCCSCc1ccc(Cl)cc1	Peg3 promoter 77
COCCNC(=O)c1cc2c(=O)n3cccc(C)c3nc2n(Cc2ccncc2)c1=N	none
Cc1ccc(C(=O)C2CCNCC2)cc1	none
Nc1cc(Cl)cc2c1-c1ccc(Cl)cc1C2O (stereo not given)	none
COc1cccc(-c2ccc3ncnc(NCc4cccc(C)c4)c3c2)c1	TWEAK Fn14 block 62.9, TROY signal inh 50.0
COc1ccc(/C=C2\SC(=S)N(CCC(=O)NCCCn3ccnc3)C2=O)cc1	HIF-2a block 40
Nc1c(S(=O)(=O)c2ccccc2)c2nc3ccccc3nc2n1/N=C/c1cccc(O)c1	Peg3 promoter 87, TWEAK Fn14 block 73
Cc1ccc(C)c(NC(=O)C(Sc2nc3ccccc3c(=O)n2CC(C)C)c2ccccc2)c1 (stereo not given)	Peg3 promoter 57
O=S1(=O)CCN(c2ccccc2CC(c2c[nH]c3ccccc23)c2c[nH]c3ccccc23)CC1	Peg3 promoter 57, TWEAK Fn14 block 63
COC(=O)c1ccc2c(c1O)C(=O)c1ccccc1C2=O	MITF TRPM1 inh 97.1
Cc1ccc(C(=O)NCCn2cc(SCC(=O)Nc3nnc(C)s3)c3ccccc32)cc1	TWEAK Fn14 block 90.6, TROY signal inh 77.2 (no result: MITF TRPM1 inh)
C/C(=N\NC(=O)c1ccc(N/N=C(\C)c2ccc(O)cc2)cc1)c1ccc(O)cc1	none
CN(C)c1ccc(C(=O)OCc2ccccc2)cc1	none
O=C1CCCC(=O)N1c1ccc(O)cc1	none
C=C1C(=O)CC2=C1[C@](Cc1ccc(F)cc1)(C(=O)OC)N(C(=O)c1ccccc1)C2	none (no result: Peg3 promoter, LMP1 NFkB inh, MITF TRPM1 inh)
CCN(CC(=O)NC1CCCC1)S(=O)(=O)c1ccc(F)cc1	none
COc1ccc(-c2ccc3[nH]c4c(c3c2)CCN2C(=O)[C@@H]([C@H](C)O)[C@@H](N(C)C(=O)Nc3ccc(F)cc3)C[C@@H]42)cc1	Peg3 promoter 95 (no result: MITF TRPM1 inh)
C[C@@H]1CN([C@H](C)CO)C(=O)c2c(c3ccccc3n2C)-c2ccccc2CO[C@H]1CN(C)Cc1ccc(Oc2ccccc2)cc1	Peg3 promoter 58 (no result: MITF TRPM1 inh)
OCCN(CCO)c1cc2c3ccccc3ccc2c2ccccc12	TWEAK Fn14 block 99.2, TROY signal inh 51.5
CCCC(=O)NC(=S)Nc1c(C)cc(Br)cc1C	none
Cc1sc(N=Nc2ccc(N(C)C)cc2)[n+]([O-])c1C	TWEAK Fn14 block 60.5, TROY signal inh 62.8 (no result: MITF TRPM1 inh)
CC(C)c1ccc(NC(=S)Nc2cccc3ccccc23)cc1	TWEAK Fn14 block 53.4, TROY signal inh 70.5
CC(Nc1ccccc1CO)C(=O)Nc1cccc(Cl)c1Cl (stereo not given)	Peg3 promoter 52, LMP1 NFkB inh 68
COc1ccc(NC(=O)C2(C)CCN2C2Cc3ccccc3C2)cc1OC (stereo not given)	none (no result: LMP1 NFkB inh, MITF TRPM1 inh)
CCc1nnc(NC(=O)CCC(=O)NC2CCCCCC2)s1	none
CC(C)NC(=O)c1ccc(COc2cc(Cl)ccc2Cl)o1	none
CCOC(=O)/C=C/C(=O)OCC(=O)Nc1ccc(C)cc1	none
COc1cc(C2(c3ccc(O)c(OC)c3)C(=O)Nc3c(C)cc(Br)cc32)ccc1O	none
C/C(=N\Nc1nc2ccccc2s1)c1cccs1	TWEAK Fn14 block 68.0
Nc1nc(-c2ccc(F)cc2)cc(C(F)(F)F)n1	none
CCOc1cc(/C=C2\C(=O)N(c3nc(-c4ccc(Br)cc4)cs3)N=C2c2ccccc2)ccc1O	Peg3 promoter 50.7
CCC1(c2ccccc2)ON(c2c(Br)cccc2Br)C1=O (stereo not given)	Peg3 promoter 73.0
C#CCNC(=O)C[C@@H]1C[C@@]2(C(=O)OCC)CCCC=C2N(Cc2ccc(Cl)cc2Cl)C1=O	none (no result: Peg3 promoter, LMP1 NFkB inh, MITF TRPM1 inh)
CCN(CCNC(=O)C1CCN(S(=O)(=O)c2c(C)noc2C)CC1)c1ccccc1	none
O=C(O)CSC1c2ccccc2C(=O)N1Cc1ccccc1 (stereo not given)	none
Cc1ccc(/C=N/NC(=O)c2cc3c(ccc4ccccc43)o2)o1	TROY signal inh 73.4
CNC(=O)NNC(=O)c1nc(-c2ccccc2)c(C)o1	none (no result: LMP1 NFkB inh, MITF TRPM1 inh)
CC(=O)NNc1ncnc2c1cnn2-c1ccc(C)c(C)c1	TWEAK Fn14 block 65.6, TROY signal inh 53.9
C/C(=N\NC(=O)C1(C)CC1(Br)Br)c1cccc(NC(=O)c2ccc(C)o2)c1 (stereo not given)	Peg3 promoter 62, TWEAK Fn14 block 56
Cc1ccc2[nH]c3c(=O)n(CCc4cnc[nH]4)cnc3c2c1	TROY signal inh 53.2
